# Source: PubChem
# Mtb UGM inh: M. tuberculosis UGM enzyme inhibitors, primary screen, biochemical, fluorescence polarization, single point; purified UGM, fluorescence polarization probe displacement; AID 504406, 2011; inhibition, % at 10 µM; actives 0.06% (n = 320,000); UDP-galactopyranose mutase (Mycobacterium tuberculosis (strain ATCC 25618 / H37Rv)), …; in the data active = inhibition above about 10%, passing the limit was not always enough; inconclusive = no clear call, values can overlap the other calls
# Target sequence (P9WIQ1 whole entry, looked up): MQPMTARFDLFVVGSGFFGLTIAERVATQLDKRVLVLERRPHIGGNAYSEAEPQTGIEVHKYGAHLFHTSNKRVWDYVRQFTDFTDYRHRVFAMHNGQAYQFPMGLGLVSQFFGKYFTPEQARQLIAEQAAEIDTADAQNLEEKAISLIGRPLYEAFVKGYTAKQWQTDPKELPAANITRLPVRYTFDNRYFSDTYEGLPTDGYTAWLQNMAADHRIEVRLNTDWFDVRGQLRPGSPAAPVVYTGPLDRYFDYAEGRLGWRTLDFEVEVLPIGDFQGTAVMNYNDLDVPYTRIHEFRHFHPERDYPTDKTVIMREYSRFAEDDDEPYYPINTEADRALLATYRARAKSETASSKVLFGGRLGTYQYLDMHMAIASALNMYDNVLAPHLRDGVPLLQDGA
# FadD28 binding: inhibitors of FadD28 bisubstrate probe binding, primary screen, biochemical, fluorescence polarization, single point | actives 0.22% (n = 360,000) | inhibition, % at 12.5 µM | AID 588549, 2011; in the data active = inhibition above about 8.5%, passing the limit was not always enough; inconclusive = no clear call, values can overlap the other calls
# RecA intein inh: Mtb RecA intein splicing inhibitors, primary screen, biochemical, fluorescence, HTS. cell-free RecA intein splicing. inhibition, % (no concentration beside the values). actives 0.75% (n = 290,000). AID 2221, 2009; in the data active = inhibition above about 30%; inconclusive = no clear call, values can overlap the other calls;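 also: 0% = vehicle wells and 100% = reference inhibitor control wells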
# Mtb hypoxia inh: PubChem AID 1159583. M. tuberculosis hypoxia-regulated fluorescent reporter, fluorescence. fluorescence inhibition, % (no concentration beside the values). actives 0.1% (n = 300,000); in the data active = fluorescence inhibition mostly above about 23%, no sharp cut-off; inactive = mostly below about 17%
# Rv3671c protease: Rv3671c serine protease inhibitors, primary screen, biochemical, fluorescence polarization, M. tuberculosis H37Rv; P9WHR9; inhibition, % at 5.96 µM; actives 0.048% (n = 320,000); AID 2606, 2010; in the data active = inhibition above about 38%;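 also: extracellular domain of Rv3671c used as enzyme; 0% = enzyme with DMSO and 100% = no enzyme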
# GFP chromo cs: counter-screen: blocks GFP chromophore formation, dose response, counter-screen, biochemical, fluorescence, homogeneous. shares compounds with RecA intein inh. cell-free GFP chromophore formation. EC50, µM. actives 83% (n = 2,100); call rule not given here
# * = called active by the depositor; ? = inconclusive; nt = no result given. This is a sample that favours compounds with a hit; in the whole collection about 0.92% have one here.
SMILES,Mtb UGM inh,FadD28 binding,RecA intein inh,Mtb hypoxia inh,Rv3671c protease,GFP chromo cs
CCCCN1C(=S)NCC1C(C)CC (stereo not given),nt,nt,nt,7,nt,nt
N#CC1=C(N)Oc2cc(N)ccc2C1c1ccc(F)cc1F (stereo not given),0,0,nt,nt,-12,nt
CCOC(=O)c1ccc(NC(=O)c2nc[nH]c2C(=O)NC(C)c2ccccc2)cc1 (stereo not given),nt,nt,nt,-5,nt,nt
COc1cccc(-c2[nH]nc3c2C(c2ccc(C)o2)C(C#N)=C(N)O3)c1 (stereo not given),2,nt,78*,5,-14,17*
COC(=O)[C@@]12CCCCN1C(c1ccc(SC3CCCCC3)cc1)C1C(=O)N(C)C(=O)C12 (stereo not given in full),nt,nt,nt,4,nt,nt
CC1CCc2c(c3ccccc3n2C(=O)CCl)C1 (stereo not given),-3,-1,41*,13,-5,0.69*
C=CCNC1=C(Cl)C(=O)c2ccccc2C1=O,0,0,34*,-5,-47,19*
CC1CN(C(C)CO)C(=O)c2cccc(NC(=O)C3CC3)c2OC1CN(C)S(C)(=O)=O (stereo not given),nt,nt,nt,7,nt,nt
CC1=NN(c2ccc(C(=O)O)cc2)C(=O)/C1=C\c1ccc(OC(=O)c2cccs2)cc1,2,-4,93*,0,-195,2.6*
O=S1(=O)CCOCC(CC2CCCCC2)N1Cc1ccccc1 (stereo not given),nt,nt,nt,5,nt,nt
O=C(CCl)N1CCN2C(=O)c3ccccc3C12c1ccc(Cl)cc1 (stereo not given),1,-3,83*,25,5,4.2*
O=C(C=Cc1ccc(Cl)c([N+](=O)[O-])c1)Nc1cccc(NC(=O)c2ccco2)c1,nt,nt,nt,1,nt,nt
COc1ccc(NC(=O)Nc2ccc3c(c2)C(=O)N(C(C)CO)CC(C)C(CN(C)S(=O)(=O)c2cccs2)O3)cc1 (stereo not given),nt,nt,nt,-12,nt,nt
O=c1cc(-c2ccccc2)oc2cc(O)c(O)c(O)c12,nt,6,nt,nt,-3,nt
O=C(N/N=C/c1c(O)n(-c2ccccc2Cl)c(=O)c2ccccc12)c1cccnc1,nt,7,-57,-9,nt,nt
O=C(O)CSc1cc(NS(=O)(=O)c2ccc(Br)cc2)c2ccccc2c1O,2,-2,97*,nt,-145,0.68*
COc1cc(N=C2C(=O)N3c4c(cccc42)C(C)=CC3(C)C)cc(OC)c1,-2,-1,20,6,15,nt
Cc1[nH]n(-c2ccccc2)c(=O)c1/C=N/NC(=O)c1ccc(O)cc1O,2,0,41*,nt,15,2.8*
COC(=O)C1=C(c2cccc(Cl)c2)CC2CCC1N2C(=O)NCC1CC1 (stereo not given),nt,nt,nt,10,nt,nt
Cc1ccc(C(=O)NC2(O)C(=O)c3ccccc3C2=O)cc1C,0,-3,68*,2,-126,12*
O=C(c1c[nH]c(C(=O)C(Cl)(Cl)Cl)c1)c1ccccc1Cl,-3,-1,32*,4,-2,25*
CCc1c(C(=O)O)[nH]c2ccc(Br)cc12,0,0,2,nt,5,nt
COc1ccc(C(C(=O)NC2CCCCC2)N(C(=O)CCl)c2cccc(Cl)c2)cc1 (stereo not given),0,-1,59*,18,-11,?
CCC(=O)N(C1=C(NC)C(=O)c2ccccc2C1=O)C(C)C,1,-2,45*,-10,-38,39*
Cc1ccc(S(=O)(=O)N[C@@H](Cc2ccccc2)C(=O)CCl)cc1,0,0,93*,nt,10,1.9*
SMILES,Mtb UGM inh,FadD28 binding,RecA intein inh,Mtb hypoxia inh,Rv3671c protease,GFP chromo cs
CCOC1OC(C(=O)O)=CC(C2CC2)C1CCCO (stereo not given),nt,nt,nt,-6,nt,nt
COc1ccc(S(=O)(=O)N(C)CC2Oc3ccc(NC(=O)Nc4c(C)noc4C)cc3C(=O)N(C(C)CO)CC2C)cc1 (stereo not given),nt,nt,nt,-5,nt,nt
CCC(=O)N(CC)C1=C(O)c2ccccc2C(=O)C1=O,-1,-4,73*,0,-60,12*
CCCC(=O)OCCNc1cc(SCc2ccco2)c2nonc2c1[N+](=O)[O-],3,-2,79*,nt,-18,8.6*
OCCC1CC(O)C(O)[C@]2(Cc3ccccc3CCO2)O1 (stereo not given in full),nt,nt,nt,-5,nt,nt
COc1cc(C=CCO)cc(OC)c1OC1OC(CO)C(O)C(O)C1O (stereo not given),nt,nt,nt,5,nt,nt
Cc1nn(-c2ccccc2)c(Cl)c1CN(C(=O)CCl)c1cccc2ccccc12,0,-4,67*,16,-9,6.3*
CCCC1CCCO[C@@](C(=O)NCc2cc(C)n(C)n2)(C(F)(F)F)C1 (stereo not given in full),nt,nt,nt,17,nt,nt
O=C(Cc1ccccc1)NC1(O)C(=O)c2ccccc2C1=O,0,-4,66*,nt,-97,11*
O=C(O)CC1OCC=C2CN3CCC45C6=CC(=O)C(=O)C([N+](=O)[O-])=C6NC4C1C2CC35 (stereo not given),2,?,85*,3,-116,7.1*
S=C1Cc2ccccc2N1,nt,0,88*,6,nt,1.2*
O=C1C(Cl)=C(NCCc2ccccc2)C(=O)c2ccccc21,nt,-3,nt,14,nt,nt
O=C(CSc1nc2ccccc2nc1SCC(=O)N1CCOCC1)N1CCOCC1,-1,-2,32*,7,4,>38
CNC(=S)NN=Cc1cc(C)ccc1C,nt,nt,nt,10,nt,nt
O=C(c1cccs1)[C@@H]1[C@@H]2C(=O)N(Cc3ccc4c(c3)OCO4)C(=O)[C@@H]2C2c3ccccc3C=CN21 (stereo not given in full),2,nt,38*,nt,-22,4.2*
CN1C(=O)/C(=N\OC(=O)c2cccc3ccccc23)c2ccccc21,0,-2,38*,nt,-6,32*
CCOC(=O)C1C2COc3ccc(Br)cc3C2N2C(=O)c3cc(OC)c(OC)cc3NC(=O)[C@@]12C (stereo not given in full),nt,nt,nt,-5,nt,nt
Cc1cccc(N2C(=O)C(Cl)=C(N3CCOCC3)C2=O)c1,0,-3,87*,2,0,4.5*
N=c1n(Cc2ccccc2)c2ccccc2n1CC(O)COc1ccc(Cl)cc1Cl (stereo not given),nt,-20,32*,19,nt,>38
Cc1c(C=NNC(=O)c2cc(Br)ccc2O)c(=O)n(C)c(=O)n1C,nt,nt,nt,-3,nt,nt
O=C1C(=O)c2cccc3cccc1c23,-2,-3,25,-2,-26,nt
COc1ccc(C=CC(=O)OCC(=O)NCC2CCCO2)cc1 (stereo not given),nt,nt,nt,8,nt,nt
